Source: PubChem
Gal4-VP16 FLuc – VP16 counterscreen qHTS for inhibitors of ROR gamma transcriptional activity | Drosophila S2 Gal4-VP16 UAS-luciferase, luminescence, 20 h | Potency, µM (top dose mostly 53.6 µM), inactives show at the top dose activity, negative = inhibition, usual class: inhibitors | 3.5% of 310,000 active | AID 2546, 2010;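 note: Gal4-VP16 expression switched on by copper sulfate through the metallothionein promoter; nearly all actives have a fitted effect of over 50% in size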
Tau fibril FP – qHTS for Inhibitors of Tau Fibril Formation, Fluorescence Polarization; Microtubule-associated protein tau (Homo sapiens), P10636; K18 P301L tau heparin fibrillization, Alexa594 FP, 6 h; Potency, µM (doses to about 57.7 µM), for the others: at the highest dose activity, negative = inhibition, most hits filed as inhibitors; 0.39% of 280,000 active; AID 1468, 2008; note: nearly all actives have a fitted effect of over 55% in size
Target sequence (P10636 561-689 P618L limits assumed): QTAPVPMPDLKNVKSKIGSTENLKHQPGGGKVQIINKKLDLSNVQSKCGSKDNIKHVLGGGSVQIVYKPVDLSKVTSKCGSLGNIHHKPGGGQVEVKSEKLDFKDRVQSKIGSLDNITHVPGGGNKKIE
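Human K18 P301L fragment (15 uM unlabeled plus 0.24 uM Alexa 594-labeled) in 100 mM sodium acetate pH 7 with compound, aggregation induced by 20 uM heparin for 6 hr at 37 C. ThT (30 uM) added for 1 hr, then Alexa 594 FP read.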
Tau fluor cs – Counterscreen qHTS for Inhibitors of Tau Fibril Formation, Fluorescence Polarization | tau K18 P301L Alexa594 fluorescence, heparin fibrillization | Potency, µM (doses to about 57.7 µM), for the others: at the highest dose activity change, negative = decrease | 0.93% of 280,000 active; note: nearly all actives have a fitted effect of over 55% in size
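Human tau K18 P301L (15 uM unlabeled, 0.24 uM Alexa 594-labeled) in 100 mM sodium acetate pH 7 with 20 uM heparin, 6 hr at 37 C. ThT 30 uM added, 1 hr ambient; Alexa 594 FP and total fluorescence read at 555/632 nm.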
RORgamma inh – qHTS for inhibitors of ROR gamma transcriptional activity | Drosophila S2 Gal4-RORgamma UAS-luciferase reporter, 20 h | 5.4% of 310,000 active | Nuclear receptor ROR-gamma (Mus musculus), P51450 | Potency, µM (highest dose often 53.6 µM), without a hit: at the highest dose activity change, negative = inhibition, hits mostly inhibitors; note: nearly all actives have a fitted effect of over 60% in size
Target sequence (P51450 whole entry, looked up, the tested form may be a part): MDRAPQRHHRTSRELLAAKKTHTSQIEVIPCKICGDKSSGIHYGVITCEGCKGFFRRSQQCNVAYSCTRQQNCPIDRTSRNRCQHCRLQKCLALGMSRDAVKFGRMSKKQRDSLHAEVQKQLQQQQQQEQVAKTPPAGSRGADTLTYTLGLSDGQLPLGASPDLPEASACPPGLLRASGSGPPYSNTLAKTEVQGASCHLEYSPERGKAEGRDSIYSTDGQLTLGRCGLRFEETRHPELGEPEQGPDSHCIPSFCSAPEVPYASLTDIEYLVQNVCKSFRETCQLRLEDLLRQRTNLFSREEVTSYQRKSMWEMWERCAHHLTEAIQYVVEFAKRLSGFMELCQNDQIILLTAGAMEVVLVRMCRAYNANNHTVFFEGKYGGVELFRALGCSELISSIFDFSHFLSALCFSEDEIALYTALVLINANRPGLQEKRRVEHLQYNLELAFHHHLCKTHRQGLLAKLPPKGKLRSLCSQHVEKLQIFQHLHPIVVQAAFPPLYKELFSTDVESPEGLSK
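Using a luciferase readout, inhibitors were identified by reduced reporter activity in Drosophila cells coexpressing a copper-inducible Gal4–ROR gamma fusion and UAS-driven Photinus luciferase, incubated 20 hr after 700 uM copper sulfate.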
Tau fibril ThT – qHTS for Inhibitors of Tau Fibril Formation, Thioflavin T Binding | Microtubule-associated protein tau (Homo sapiens), P10636 | recombinant tau K18 P301L (four-repeat tau fragment), heparin-induced fibrillization, ThT fluorescence | Potency, µM (titrated, usually from 57.4 µM), for inactives: at the top dose activity, negative = inhibition, actives largely listed as inhibitors | 2.1% of 270,000 active | AID 1460, 2008; note: nearly all actives have a fitted effect of over 55% in size
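K18 P301L tau (15 uM + 0.24 uM Alexa 594-tagged), heparin 20 uM, NaOAc pH 7, 6 h 37 C; ThT 30 uM, 1 h RT, ex 450/em 510 nm.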
* marks the source's active call; other numbers are inactive results; ? = inconclusive; · = not tested or not shown; [ ] = another dose, or the depositor's remark. Compounds with a hit are over-represented: about 7.3% of the library has one in this group of screens. Calls come from the whole dose curve; as a rule, active = well fitted curve in the direction sought with a large enough effect; inconclusive = small, poorly fitted or top-dose-only effect, or another doubt; inactive = no such curve, though single readings can be large; an effect the other way counts as inactive or inconclusive. % is set by controls: 0 for no effect and ±100 for the full control effect; potency is the fitted concentration of half-maximal effect.

SMILES | Gal4-VP16 FLuc | Tau fibril FP | Tau fluor cs | RORgamma inh | Tau fibril ThT
COc1ccccc1NC(=S)NCC1CCCO1 (centres undefined) | ? | -7% | -5% | ? | -6%
CCOC(=O)C1=C(C)N(C)C(=S)NC1c1cc(OC)ccc1OC (centres undefined) | ? | -1% | -6% | 14µM* | -3%
Cc1cccc(N(C)C(=O)c2cc3c(=O)oc4ccc(C)cc4c3s2)c1 | · | 1% | -2% | · | 0%
O=C(NCCc1ccccc1)c1ccc2c(=O)[nH]c3c(C(=O)NCC4CCCO4)sc(=S)n3c2c1 (centres undefined) | -1% | · | · | 40% | ·
OC[C@@H](O)[C@H](O)C(/C=N/Nc1ccccc1)=N\Nc1ccccc1 | 12% | -13% | ? | 17% | 28µM*
CC(C)(C)c1ccc(NC(=O)Nc2ccc(OCC(=O)N3CCOCC3)cc2)cc1 | ? | 19% | 20µM*[quencher] | ? | -18%
O=C(NC(=S)N1CCN(c2ccc([N+](=O)[O-])cc2)CC1)c1ccccc1F | 1µM* | -2% | -2% | 0.56µM* | ?
CC(C)CNC(=O)COC(=O)c1ccc2c(c1)C(=O)N(Cc1ccco1)C2=O | -1% | · | · | -23% | ·
CCN(c1ncnc2c1c(-c1ccccc1)cn2-c1ccccc1)C1CCCCC1 | · | 4% | -5% | · | -10%
Nc1ccc(Cc2nc3c(ccc4ccccc43)[nH]2)cc1 | -1% | 5% | -13% | ? | -3%
Cc1nn(Cc2ccc(F)cc2)c2sc(C(=O)Nc3ccccc3N3CCOCC3)cc12 | -12% | 7% | -6% | -3% | -6%
C=CCOC(=O)N[C@H](/C(C(=O)OC)=C(\C)NCc1ccccc1)c1ccc2c(c1)OCO2 | 3% | -2% | -2% | -1% | -3%
CCCCCCCCCCC(C)=O | 2% | · | · | 8% | ·
COc1ccc(CCN2C(=O)C3C4C=CC(C3C2=O)C2C(=O)N(CCc3ccc(OC)c(OC)c3)C(=O)C42)cc1OC (centres undefined) | 8.9µM* | -3% | -8% | 0% | -8%
Cc1onc(-c2ccccc2)c1C(=O)N/N=C/c1cc(Br)c(Br)o1 | 10µM* | 1% | -23% | 7.1µM* | -9%
CCC(C)NC(=S)Nc1ccccc1OC (centres undefined) | -1% | 0% | 4% | 5% | 2%
S=c1[nH]nc(-c2ccc(Cl)cc2Cl)n1-c1ccc(Cl)cc1 | ? | · | · | 6.3µM* | ·
CCn1cc(C(=O)O)c(=O)c2cnc(N3CCN(C(=S)NC(=O)c4ccc(F)c(F)c4)CC3)nc21 | ? | · | · | 2.5µM* | ·
C[C@H](NC(=O)c1nc[nH]c1C(=O)N[C@@H](Cc1ccccc1)C(=O)OC(C)(C)C)C(=O)OC(C)(C)C | ? | -16% | -27% | 11µM* | -7%
CN(c1ccccc1)c1nc(N2CCCC2)nc(-n2ccnc2)n1 | 11µM* | -2% | -13% | 4.5µM* | -17%
CSCc1ccc(C(=O)NC2CC(C)(C)Cc3c2cnn3-c2ccc(F)cc2)o1 (centres undefined) | -4% | · | · | ? | ·
CC(C)Oc1ccc(/C(O)=C2/C(=O)C(=O)N(CCN3CCNCC3)C2c2cccc([N+](=O)[O-])c2)cc1 (centres undefined) | -14% | · | · | -19% | ·
O=C(CCc1nnc2ccc(N3CCC4(CC3)OCCO4)nn12)NCc1ccc(F)cc1 | -4% | · | · | -16% | ·
COc1cc(/C=N/NC(=O)c2c(-c3ccccc3)noc2C)ccc1O | 9% | 3% | -2% | 6% | -1%
CCC(=O)Nc1nc(C)c(-c2csc(Nc3cccc(C(=O)O)c3)n2)s1 | -3% | 6% | -21% | -9% | 4µM*
SMILES | Gal4-VP16 FLuc | Tau fibril FP | Tau fluor cs | RORgamma inh | Tau fibril ThT
COc1cc2c(cc1NC(=O)COc1cc(C)cc(C)c1)oc1ccccc12 | · | -1% | -12% | · | -11%
COc1cccc(-c2cc(C(=O)N3CCc4ccccc4C3)[nH]n2)c1 | -11% | · | · | 1.1µM* | ·
CC1=CC(C)(C)NC(=S)N1c1cc(C)cc(C)c1 | ? | 7% | -7% | 3.5µM* | -10%
O=C1c2cccc(O)c2C(=O)c2c(O)cc(CO)cc21 | -11% | · | · | -43% | ·
COC(=O)N/N=C/c1cn(CCOc2ccccc2)c2ccccc12 | 17% | ? | ? | ? | ?
O=C(N/N=C/c1ccccc1)C(=O)N/N=C/c1ccccc1 | -5% | · | · | -37% | ·
Cc1cc(OCC(=O)NNC(=S)NC(=O)c2ccc(Br)o2)ccc1Cl | -21% | · | · | 7.9µM* | ·
COc1cc(NC(=O)c2cc3c(s2)-c2ccccc2OC3)cc(OC)c1OC | · | 9% | 6.3µM*[quencher] | · | ?
CCN(C(=O)c1cccn(Cc2ccccc2C)c1=O)c1ccccc1 | · | -1% | -10% | · | -7%
O=[N+]([O-])c1ccccc1/C=N\N1CCN(c2ccccc2)CC1 | -1% | 5% | ? | 30% | 11µM*
CCCc1cc(=O)[nH]c(SCC(=O)Nc2ncc(S(=O)(=O)c3ccc([N+](=O)[O-])cc3)s2)n1 | -11% | 0% | -27% | 24% | -7%
NS(=O)(=O)c1ccc(N/N=C/c2ccc[nH]2)c([N+](=O)[O-])c1 | 3% | -6% | ? | 5% | 7.9µM*
Cc1ccc(C(=O)O)cc1NC1(c2ccccc2)C(=O)c2ccccc2C1=O | · | 5% | -9% | · | -7%
CSc1nncc(/C(C)=N\Nc2ccccc2C)n1 | 3% | -20% | -16% | 4% | 0.89µM*
CCOc1ccc(-c2cc(C(F)(F)F)c(C#N)c(SCC(=O)Nc3ccccc3)n2)cc1 | · | -12% | -1% | · | 0%
COc1ccc(/C=N/c2c(-c3ccc(OC)cc3)nc3n2CCS3)cc1 | -13% | -4% | ? | ? | 14µM*
CCOC(=O)Cc1ccc(NC(=O)c2ccccc2Br)cc1 | -9% | -14% | 2% | -5% | 7%
Cc1ccccc1NC(=O)c1nc(S(C)(=O)=O)ncc1Cl | 3.2µM* | · | · | 6.3µM* | ·
O=C(NC(=S)NCc1ccccc1)c1cccc([N+](=O)[O-])c1 | 5.6µM* | · | · | 6.3µM* | ·
COc1ccc(-c2cc3nc4n(c(=O)c3s2)CCC4)cc1 | 1.6µM* | -2% | -2% | ? | ?
CCCCCN(C(=O)NC(=O)Nc1nncs1)S(C)(=O)=O | -1% | 2% | 7% | 11µM* | -4%
CNC(=O)CN(Cc1ccccc1)S(=O)(=O)c1ccc(Cl)cc1 | 16% | · | · | 12% | ·
Cc1c(CCO)c(=O)n(C)n1C(=O)c1ccc(F)cc1 | -11% | -1% | -3% | -16% | -7%
COC(=O)Nc1ccc(SCC(=O)c2cccc([N+](=O)[O-])c2)cc1 | -9% | · | · | -18% | ·
CC(=O)O[C@H]1CC(C)(C)C(=C=C/C(C)=C/C=C/C(C)=C/C=C/C=C(C)/C=C/C=C(\C)C(=O)C[C@@]23O[C@]2(C)C[C@@H](O)CC3(C)C)[C@](C)(O)C1 | 26% | ? | -10% | 3% | 25µM*
Cc1[nH]c2ccccc2c1CCN(Cc1cccs1)C(=S)Nc1ccccc1 | -2% | 10% | 11µM*[quencher] | 5.6µM* | -10%
